Records with an inconclusive call do not appear. Activity calls are given as the source filed them. Unless noted, calls follow the shape of the dose curve; as a rule, active = well fitted curve in the direction sought with a large enough effect; inconclusive = small, poorly fitted or top-dose-only effect, or another doubt; inactive = no such curve, though single readings can be large; an effect the other way counts as inactive or inconclusive.
Tests used:
[1] = biological target: Lysosomal acid glucosylceramidase (Homo sapiens) (UniProt P04062); test: Glucocerebrosidase-p2 (AID 348; in the data active = potency below about 10 µM; also: potency is read from the fitted curve at half-maximal effect); conditions: purified GBA, blue fluorogenic substrate, 40 min
Method in brief: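 Normal human glucocerebrosidase (0.2 nM) with blue fluorogenic substrate (80 uM final) in citrate/phosphate pH 5.9 with 10mM sodium taurocholate, 0.01% tween-20; 40 min RT, NaOH/glycine stop; fluorescence Ex 365/Em 440; AC50 from a titration from 0.6 nM upwards.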

[2] = AP1 Signaling Pathway (AID 357; active = well fitted curve in either direction with a large enough effect, not every such curve was filed as active;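 also: ME-180 reporter cells stimulated with EGF at its EC50 level; % is scaled to controls: 0 for no effect and ±100 for the full control effect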); conditions: ME-180 AP-1-bla reporter, EGF-induced, beta-lactamase ratio, 5 h; at 7.69 µM (top of the series) unless noted
Method in brief: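 Modulation of EGF-driven AP-1 transcription was assessed with a beta-lactamase reporter in ME-180 cells. Compound and EC50 EGF were co-incubated 5 hours at 37 °C before 2.5-hour CCF4 loading at room temperature and dual-emission reading.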

[3] = NFAT Signaling Pathway (AID 444; active = well fitted curve in either direction with a large enough effect, not every such curve was filed as active;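 also: carbachol stimulus at about its EC50 of 1 µM final; % is scaled to controls: 0 for no effect and ±100 for the full control effect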); conditions: Jurkat NFAT-bla M1, carbachol, beta-lactamase ratio, 5 h; at 7.69 µM (top of the series) unless noted
Method in brief: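 Jurkat cells carrying an NFAT-driven β-lactamase reporter and co-transfected muscarinic M1 receptor were treated with compound plus carbachol (1 uM final, an EC50 level) for 5 h at 37 °C. CCF4 loading followed for 1 h at RT; 460/530 nm ratio gave %activity.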

[4] = Stat Signaling Pathway (AID 446; active = well fitted curve in either direction with a large enough effect, not every such curve was filed as active;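 also: ME-180 cervical cancer cells given 40 pM IL-6 alongside compound; SIE-controlled beta-lactamase reporter measured as 460/530 nm FRET emission ratio; % is scaled to controls: 0 for no effect and ±100 for the full control effect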); conditions: ME-180 (cervical carcinoma) SIE beta-lactamase reporter, IL-6 stimulated, 5 h; at 7.69 µM (top of the series) unless noted
Method in brief: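 Compound effects on IL-6-induced STAT reporter activity were measured in ME-180 cells. After overnight culture, cells were co-treated with 40 pM IL-6 for 5 hrs before beta-lactamase substrate loading at room temperature.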

[5] = biological target: Glucocorticoid receptor (Homo sapiens) (UniProt P04150); test: GR-EFC Redistribution (AID 451; calls by dose curve; also: potency is read from the fitted curve at half-maximal effect); conditions: CHO-K1 GR-EFC translocation, beta-gal luminescence, 2 h
Method in brief: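 CHO-K1 cells stably expressing nuclear-localized β-gal enzyme acceptor and GR fused C-terminally to the enzyme donor fragment; ligand-driven nuclear translocation restores β-gal by complementation. Compounds titrated up to 46 uM final, 2 h at 37 °C; luminescence read.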

[6] = biological target: Mitogen-activated protein kinase 10 (Mus musculus) (UniProt Q61831); test: JNK3 AlphaScreen Assay (AID 530; active = well fitted curve in either direction with a large enough effect, not every such curve was filed as active;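 also: kinase came from lysate of stimulated human HepG2 cells; signal reports phosphorylation of biotinylated GST-cJun 1-79 at Ser73 with 10 µM ATP; % is scaled to controls: 0 for no effect and ±100 for the full control effect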); conditions: JNK3 lysate, c-Jun phosphorylation; series mostly up to 57.1 µM
Method in brief: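 Phosphorylation of biotinylated GST-cJun(1-79) at Ser73 is measured by AlphaScreen proximity luminescence. Enzyme is JNK3 in HepG2 lysates activated with interleukin-1beta and tumor necrosis factor alpha; ATP is 10 uM final.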

[7] = biological target: 3',5'-cyclic-AMP phosphodiesterase 4B (Homo sapiens) (UniProt Q07343); test: qHTS Assay for Inhibitors of PDE-IV (AID 607; active = well fitted activation curve with a large enough effect in the main read-out, with a control signal flat, not every such curve was filed as active; also: % of control where 0% means no effect); conditions: HEK293 ACTOne CNG channel cells, membrane potential fluorescence; series mostly up to 22.9 µM
Method in brief: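 ACTOne HEK293 cells carry a modified cAMP-gated CNG channel and express endogenous PDE4; plated 1000 cells/well, compounds up to 22.9 uM final. Membrane-potential dye fluorescence (ex 535/em 590) was read; parental cells received 10 uM forskolin + 100 uM RO 20-1724.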

[8] = qHTS Assay for Lipid Storage Modulators (AID 1519; calls by dose curve; also: potency is read from the fitted curve at half-maximal effect); conditions: Drosophila S3 cells, BODIPY lipid droplet/cell ratio, laser cytometry, cells loaded with oleic acid; for activity change, negative = inhibition: at 57.5 µM (top of the series)
Method in brief: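 Cells seeded at 5,000 per well were treated with compounds over a concentration series and loaded with oleic acid (400 uM, as added). Lipid droplet fluorescence (488 nm excitation, 500-530 nm channel) was read by laser-scanning cytometry and normalized to 20 uM Triacsin C.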

[9] = biological target: Dual specificity protein kinase CLK4 (Homo sapiens) (UniProt Q9HAZ1); test: qHTS Assay for Inhibitors of CDC-like Kinase 4 (Kinase-Glo Assay) (AID 1770); conditions: recombinant Clk4, Kinase-Glo ATP depletion luminescence; series mostly up to 66.7 µM; also: nearly all actives have a fitted effect of over 65% in size; also: potency is read from the fitted curve at half-maximal effect
Method in brief: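 Recombinant human Clk4 (25 nM) phosphorylated RS repeat peptide (100 uM) with 1 uM ATP in Tris pH 7.5/MgCl2/EGTA/DTT/Triton buffer for 4.5 h at room temperature. Residual ATP was quantified by Kinase-Glo luciferase luminescence.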

[10] = biological target: Dual specificity protein kinase CLK4 (Homo sapiens) (UniProt Q9HAZ1); test: qHTS Assay for Inhibitors of CDC-like Kinase 4 (ADP-Glo Assay) (AID 1771); conditions: recombinant CLK4, ADP-Glo luminescence; series mostly up to 80 µM; also: nearly all actives have a fitted effect of over 70% in size; also: potency is read from the fitted curve at half-maximal effect
Method in brief: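 Compounds are pin-transferred onto substrate mix (100 uM RS peptide, 1 uM ATP), then 25 nM Clk4 is added. After 1 hr at room temperature, ADP-Glo reagent runs 45 min, detection reagent 30 min, then luminescence is read.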

[11] = biological target: Dual specificity protein kinase CLK4 (Homo sapiens) (UniProt Q9HAZ1); test: qHTS Assay for Inhibitors of CDC-like Kinase 4 (ADP-FP Assay) (AID 1795); conditions: Transcreener ADP fluorescence polarization; series mostly up to 50 µM; also: nearly all actives have a fitted effect of over 60% in size; also: potency is read from the fitted curve at half-maximal effect
Method in brief: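 Recombinant human Clk4 (6.25 nM) phosphorylated RS repeat peptide (100 uM) with 1 uM ATP in Tris pH 7.5/MgCl2/EGTA/DTT/Triton buffer for one hour. ADP was quantified by Transcreener competitive fluorescence polarization against an ADP calibration curve.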

[12] = biological target: Ubiquitin carboxyl-terminal hydrolase 1 (Homo sapiens) (UniProt O94782); test: Inhibitors of USP1/UAF1: Pilot qHTS (AID 504865); conditions: purified USP1/UAF1, Ub-rhodamine cleavage fluorescence; series mostly up to 54.9 µM;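 also: rhodamine fluorescence freed from ubiquitin-rhodamine substrate followed over time; top concentration of the series differs between compounds; % is scaled to controls: 0 for no effect and ±100 for the full control effect; nearly all actives have a fitted effect of over 35% in size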
Method in brief: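 USP1/UAF1 complex (1nM) preincubated with compound 15 min at room temperature, then Ub-Rho substrate (150nM final) added. Fluorescence read kinetically at 480/540 nm, 6 reads every 60 seconds. Buffer: 50mM HEPES pH 7.8, 0.5mM EDTA, 0.1 mg/ml BSA, 1mM TCEP, 0.01% Tween-20.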

[13] = Primary qHTS for small molecule stabilizers of the endoplasmic reticulum resident proteome: Secreted ER Calcium Modulated Protein (SERCaMP) assay (AID 1508630); conditions: SH-SY5Y GLuc-SERCaMP (Gaussia luciferase released on ER calcium loss) secretion, thapsigargin, luminescence; series mostly up to 38.4 µM; also: % is scaled to controls: 0 for no effect and ±100 for the full control effect
Method in brief: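 The SH-SY5Y reporter protocol was run at 3 concentrations up to 38.3 uM (primary) or 11 concentrations (follow-up): 16 h compound, 100 nM thapsigargin for 4 h, then extracellular luciferase luminescence.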

[14] = biological target: Glucocorticoid receptor (Homo sapiens) (UniProt P04150); test: GR-GFP Redistribution (AID 450;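 active = compounds whose dose series gives a full or clear partial fitted curve of increased nuclear translocation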; also: potency is read from the fitted curve at half-maximal effect); conditions: U2OS GR-GFP nuclear translocation, laser cytometry, 2 h
[15] = measured here: cell count channel max response
[16] = measured here: lipid channel max response

Chain of Ubiquitin carboxyl-terminal hydrolase 1 (Homo sapiens) (O94782 whole entry, looked up): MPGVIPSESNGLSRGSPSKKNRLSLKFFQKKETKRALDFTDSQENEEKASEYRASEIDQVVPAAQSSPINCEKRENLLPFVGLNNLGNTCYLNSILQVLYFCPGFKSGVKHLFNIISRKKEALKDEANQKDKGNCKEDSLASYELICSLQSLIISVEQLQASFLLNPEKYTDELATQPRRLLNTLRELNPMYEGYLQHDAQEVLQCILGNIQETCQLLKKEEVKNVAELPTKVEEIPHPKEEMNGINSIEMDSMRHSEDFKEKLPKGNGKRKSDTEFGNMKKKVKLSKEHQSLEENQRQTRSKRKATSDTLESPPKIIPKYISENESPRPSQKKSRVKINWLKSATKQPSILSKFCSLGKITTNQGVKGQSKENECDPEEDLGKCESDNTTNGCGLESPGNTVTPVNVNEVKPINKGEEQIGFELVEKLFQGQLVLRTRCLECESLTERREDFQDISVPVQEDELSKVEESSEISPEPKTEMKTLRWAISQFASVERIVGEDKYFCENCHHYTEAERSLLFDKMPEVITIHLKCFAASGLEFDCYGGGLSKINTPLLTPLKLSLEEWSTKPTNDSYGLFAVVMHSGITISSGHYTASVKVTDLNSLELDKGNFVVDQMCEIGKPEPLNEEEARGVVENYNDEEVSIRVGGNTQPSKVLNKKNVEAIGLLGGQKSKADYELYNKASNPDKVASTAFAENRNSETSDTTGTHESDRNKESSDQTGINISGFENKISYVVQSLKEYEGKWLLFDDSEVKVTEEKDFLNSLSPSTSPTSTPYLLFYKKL
Chain of Dual specificity protein kinase CLK4 (Homo sapiens) (Q9HAZ1 whole entry, looked up): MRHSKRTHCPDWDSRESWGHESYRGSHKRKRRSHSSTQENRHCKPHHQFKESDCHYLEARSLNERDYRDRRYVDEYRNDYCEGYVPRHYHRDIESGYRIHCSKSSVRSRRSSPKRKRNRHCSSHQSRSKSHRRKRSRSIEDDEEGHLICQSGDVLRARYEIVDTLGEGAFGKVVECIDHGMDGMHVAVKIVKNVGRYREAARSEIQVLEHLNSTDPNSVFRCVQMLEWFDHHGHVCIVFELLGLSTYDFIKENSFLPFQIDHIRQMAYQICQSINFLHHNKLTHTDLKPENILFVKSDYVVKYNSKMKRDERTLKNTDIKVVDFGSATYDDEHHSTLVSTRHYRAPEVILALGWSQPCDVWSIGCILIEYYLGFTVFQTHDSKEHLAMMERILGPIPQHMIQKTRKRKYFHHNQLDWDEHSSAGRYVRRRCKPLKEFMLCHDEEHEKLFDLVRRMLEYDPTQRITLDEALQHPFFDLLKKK
Chain of 3',5'-cyclic-AMP phosphodiesterase 4B (Homo sapiens) (Q07343 whole entry, looked up): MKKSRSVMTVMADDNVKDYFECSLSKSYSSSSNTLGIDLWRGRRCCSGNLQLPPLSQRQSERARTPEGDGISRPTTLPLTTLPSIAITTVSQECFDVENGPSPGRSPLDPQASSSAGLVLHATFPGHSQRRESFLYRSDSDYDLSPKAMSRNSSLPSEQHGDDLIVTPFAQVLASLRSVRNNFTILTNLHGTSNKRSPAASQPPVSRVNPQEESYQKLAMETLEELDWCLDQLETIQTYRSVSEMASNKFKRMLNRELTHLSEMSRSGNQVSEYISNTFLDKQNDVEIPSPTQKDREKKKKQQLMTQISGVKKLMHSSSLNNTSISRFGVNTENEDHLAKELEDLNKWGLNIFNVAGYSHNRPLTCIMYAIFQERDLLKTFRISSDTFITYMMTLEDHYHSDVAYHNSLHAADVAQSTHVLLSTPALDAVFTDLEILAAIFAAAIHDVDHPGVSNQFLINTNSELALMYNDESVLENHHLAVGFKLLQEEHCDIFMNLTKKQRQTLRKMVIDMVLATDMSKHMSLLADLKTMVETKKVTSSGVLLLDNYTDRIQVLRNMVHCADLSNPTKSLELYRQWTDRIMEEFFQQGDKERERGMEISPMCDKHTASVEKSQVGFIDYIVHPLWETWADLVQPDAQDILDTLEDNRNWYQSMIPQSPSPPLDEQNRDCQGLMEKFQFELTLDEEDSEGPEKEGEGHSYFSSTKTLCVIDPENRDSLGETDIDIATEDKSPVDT
Chain of Lysosomal acid glucosylceramidase (Homo sapiens) (P04062 whole entry, looked up): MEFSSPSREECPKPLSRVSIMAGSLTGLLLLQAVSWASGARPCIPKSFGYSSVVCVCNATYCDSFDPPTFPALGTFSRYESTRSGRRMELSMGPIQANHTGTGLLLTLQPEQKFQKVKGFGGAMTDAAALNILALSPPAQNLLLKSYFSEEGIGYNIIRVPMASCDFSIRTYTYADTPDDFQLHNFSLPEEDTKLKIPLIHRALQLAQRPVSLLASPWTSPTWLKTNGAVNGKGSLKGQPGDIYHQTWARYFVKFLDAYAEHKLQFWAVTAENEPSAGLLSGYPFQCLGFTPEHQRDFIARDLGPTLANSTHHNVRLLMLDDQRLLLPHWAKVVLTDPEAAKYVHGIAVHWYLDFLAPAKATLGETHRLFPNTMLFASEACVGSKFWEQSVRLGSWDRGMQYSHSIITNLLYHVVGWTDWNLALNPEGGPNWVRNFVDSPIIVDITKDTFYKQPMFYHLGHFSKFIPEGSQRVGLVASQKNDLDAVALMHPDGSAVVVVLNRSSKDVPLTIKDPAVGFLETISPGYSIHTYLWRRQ
Chain of Glucocorticoid receptor (Homo sapiens) (P04150 whole entry, looked up, the tested form may be a part): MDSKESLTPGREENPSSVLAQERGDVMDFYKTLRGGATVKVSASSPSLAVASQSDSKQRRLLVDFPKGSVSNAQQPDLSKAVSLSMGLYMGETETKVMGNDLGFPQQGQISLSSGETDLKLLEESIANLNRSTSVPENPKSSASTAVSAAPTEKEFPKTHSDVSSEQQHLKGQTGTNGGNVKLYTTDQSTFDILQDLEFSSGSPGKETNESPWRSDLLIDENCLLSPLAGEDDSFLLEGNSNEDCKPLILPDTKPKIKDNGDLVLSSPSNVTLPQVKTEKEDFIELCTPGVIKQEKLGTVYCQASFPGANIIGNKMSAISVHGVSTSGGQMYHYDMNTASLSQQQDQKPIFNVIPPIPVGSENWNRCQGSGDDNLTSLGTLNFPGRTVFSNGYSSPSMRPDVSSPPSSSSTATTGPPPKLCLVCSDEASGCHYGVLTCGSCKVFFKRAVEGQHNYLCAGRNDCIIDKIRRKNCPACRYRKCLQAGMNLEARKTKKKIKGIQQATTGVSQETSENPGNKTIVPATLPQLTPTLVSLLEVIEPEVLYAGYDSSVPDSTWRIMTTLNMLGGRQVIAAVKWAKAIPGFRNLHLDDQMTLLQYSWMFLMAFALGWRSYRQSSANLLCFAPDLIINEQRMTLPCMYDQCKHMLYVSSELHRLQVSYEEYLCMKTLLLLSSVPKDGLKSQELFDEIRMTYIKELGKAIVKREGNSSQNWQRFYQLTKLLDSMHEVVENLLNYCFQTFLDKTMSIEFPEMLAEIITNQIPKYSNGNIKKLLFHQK

c1nc(N2CCNCC2)c2cc(-c3ccoc3)ccc2n1
active: Potency [9] 1.58 µM | Potency [10] 3.16 µM | Potency [11] 0.708 µM
inactive: Potency [1] > 11.4 µM | activity change, negative = inhibition [2] -10.9% | activity change, negative = inhibition [3] 9.12% | activity, negative = inhibition [4] -4.93% | Potency [5] > 46 µM | outcome [6] | Potency [7] | activity change, negative = inhibition [8] 3.07% | Potency [12] | Potency [13]
29.3%: max response [8, 15]
29.5%: max response [8, 16]

COc1ccc(Oc2ncc3nc(-c4ccc(Cl)cc4)c(=O)n(C[C@H]4CCCO4)c3n2)cc1
-25.3%: max response [8, 15]
-85.4%: max response [8, 16]
active: Potency [8] 28.2 µM
inactive: Potency [1] > 11.4 µM | activity change, negative = inhibition [2] -19.3% | activity change, negative = inhibition [3] -18.6% | activity, negative = inhibition [4] -13.9% | Potency [14] > 9.22 µM | Potency [5] > 46 µM | outcome [6] | Potency [7] | Potency [9] | Potency [10] | Potency [11] | Potency [12] | Potency [13]

CN1CCN(c2ncc3ncc(=O)n(C4CC4)c3n2)CC1
-12.9%: max response [8, 16]
inactive: Potency [1] > 11.4 µM | activity change, negative = inhibition [2] -15.2% | activity change, negative = inhibition [3] -12.8% | activity, negative = inhibition [4] -9.77% | Potency [14] > 9.22 µM | Potency [5] > 46 µM | outcome [6] | Potency [7] | activity change, negative = inhibition [8] -0.747% | Potency [9] | Potency [10] | Potency [11] | Potency [12] | Potency [13]
-13.5%: max response [8, 15]

Cc1noc(C)c1-c1cc(N2CCNCC2)ncn1
1.52%: max response [8, 15]
inactive: Potency [1] > 11.4 µM | activity change, negative = inhibition [2] -3.92% | activity change, negative = inhibition [3] 7.79% | activity, negative = inhibition [4] 5.3% | Potency [14] > 46 µM | Potency [5] > 46 µM | outcome [6] | Potency [7] | activity change, negative = inhibition [8] 5.16% | Potency [9] | Potency [10] | Potency [11] | Potency [12] | Potency [13]
8.99%: max response [8, 16]

CCNc1ncc2nc(-c3ccc(Cl)cc3)c(=O)n(CCC#N)c2n1
15.3%: max response [8, 15]
24.2%: max response [8, 16]
inactive: Potency [1] > 11.4 µM | activity change, negative = inhibition [2] 8.5% | activity change, negative = inhibition [3] -14.8% | activity, negative = inhibition [4] 14.5% | Potency [14] > 9.22 µM | Potency [5] > 46 µM | outcome [6] | Potency [7] | activity change, negative = inhibition [8] 8.4% | Potency [9] | Potency [10] | Potency [11] | Potency [12] | Potency [13]

CN(C)C(=O)c1ccc(-c2cc(-n3ccnc3)ncn2)cc1
16.5%: max response [8, 16]
active: Potency [9] 11.2 µM | Potency [10] 10 µM | Potency [11] 12.6 µM
14.1%: max response [8, 15]
inactive: Potency [1] > 11.4 µM | activity change, negative = inhibition [2] -15.5% | activity change, negative = inhibition [3] 7.69% | activity, negative = inhibition [4] 7.04% | Potency [14] > 46 µM | outcome [6] | Potency [7] | activity change, negative = inhibition [8] 4.31% | Potency [12] | Potency [13]

Reference: PubChem BioAssay (NCATS)
